For 5 compounds, relative cell viability results are on record in the supplement of paper PMC9492666.

One assay has as its system HCC1937. In words: relative cell viability, compound + erastin, vs DMSO (fraction of DMSO control); higher = less growth inhibition. The following applies: 72 h.
A further assay concerns MDA-MB-231. The description is as above. The following applies: 72 h.
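Also: viability read by CCK-8 kit in 96-well plates, part of a combination screen pairing lipid-metabolism-targeting compounds with erastin.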

As for `CC1(C)CC[C@]2(C(=O)O[C@@H]3O[C@H](CO)[C@@H](O)[C@H](O)[C@H]3O)CC[C@]3(C)C(=CC[C@@H]4[C@@]5(C)CC[C@H](O[C@@H]6O[C@H](C(=O)O)[C@@H](O)[C@H](O)[C@H]6O)C(C)(C)[C@@H]5CC[C@]43C)[C@@H]2C1` [Chikusetsusaponin IVa] + CCOc1ccccc1-n1c(C(C)N2CCN(C(=O)COc3ccc(Cl)cc3)CC2)nc2ccccc2c1=O [erastin], the values for the relative cell viability in the assay with HCC1937 and in the assay on MDA-MB-231 were 0.592 and 0.682, respectively.
The corresponding values for `O=C(O)c1cc2c(Cl)c(N3CCN(S(=O)(=O)c4c(Cl)cccc4Cl)CC3)ccc2o1` [Vonafexor] + CCOc1ccccc1-n1c(C(C)N2CCN(C(=O)COc3ccc(Cl)cc3)CC2)nc2ccccc2c1=O [erastin] are 0.846 and 0.989.
For `NC(=O)c1cccc(-c2cccc(OC(=O)NC3CCCCC3)c2)c1` + CCOc1ccccc1-n1c(C(C)N2CCN(C(=O)COc3ccc(Cl)cc3)CC2)nc2ccccc2c1=O [erastin], the relative cell viability in the assay with HCC1937 was 0.756; in the assay with MDA-MB-231 it was 0.568.
On to `O=C(NN1CCCCC1)c1nn(-c2ccc(Cl)cc2Cl)c(-c2ccc(C#Cc3ccc(C(F)(F)F)cc3)s2)c1CNS(=O)(=O)N1CCCC1` + CCOc1ccccc1-n1c(C(C)N2CCN(C(=O)COc3ccc(Cl)cc3)CC2)nc2ccccc2c1=O [erastin], for which the relative cell viability stood at 0.496 with HCC1937 and 0.395 with MDA-MB-231.
The corresponding values for `C[C@H](CCC(=O)O)[C@H]1CC[C@H]2[C@@H]3C[C@H](O)[C@@H]4C[C@H](O)CC[C@]4(C)[C@H]3CC[C@]12C` [Hyodeoxycholic acid] + CCOc1ccccc1-n1c(C(C)N2CCN(C(=O)COc3ccc(Cl)cc3)CC2)nc2ccccc2c1=O [erastin] are 0.767 and 0.881.
